This is part of a sample that, as a whole, favours compounds with a hit. Of some 83,000 tested, about 20% had one in any assay.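 Plates (96-well) were seeded with cells, treated with compound at one concentration, and incubated for 48 hours before percent growth was determined.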 Activity calls are given as the source filed them.
test system: HCT-15 colon; experiment: NCI-60 one-dose screen, 48 h (100 = growth as untreated, 0 = no growth, -100 = all killed); details: 10 µM unless noted
Protocol: Growth inhibition of the HCT-15 human tumor cell line is measured as a screen for anti-cancer activity. Cells are grown in 96 well plates and exposed to the test compound for 48 hours. Compounds are tested at a single concentration, which is 10^-5 M for most compounds. The reported endpoint is percent growth (GI% or GIPRCNT), where numbers from 0 - 100% represent growth inhibition, and numbers from -100% - 0 represent cell death. For example, a value of 40 represents 60% growth inhibition. A value of 0 means no net growth occurred over the course of the experiment. A value of -40 indicates 40% of cells at the beginning of the experiment died by the end of the experiment. A value of -100 means all cells are dead at the end of the experiment.
NCI-60 Human Tumor Cell Lines Screen was performed using the standard one-dose NCI protocol, which is described in more detail at https://dtp.cancer.gov/discovery_development/nci-60/default.htm.
Compounds with GIPRCNT values below 10 were considered active. Activity score was based on GIPRCNT using the following formula: […]
Score is 0 for GIPRCNT values of 100 or above, 50 for GIPRCNT values of 0, and 100 for GIPRCNT values of -100.

Row | SMILES | growth
1 | CCOC(=O)c1sc2nc(-c3cccc(O)c3)nc(N3CCOCC3)c2c1C | 43.7% (inactive)
2 | CN1CCN=C1c1ccc(NC(=O)c2ccc(C(=O)Nc3ccc(C4=NCCN4C)cc3)cc2)cc1 | 108% (inactive)
3 | COc1ccc(-c2cc(=O)c3c(OC)c4ccoc4cc3o2)cc1 | 92.4% (inactive)
4 | Cn1cc(-c2nonc2-c2c[nH]c3ccc(F)cc23)c2cccnc21 | 62.3% (inactive)
5 | C[n+]1ccccc1/C=C/c1ccc2cccc(O)c2n1 | 106% (inactive)
6 | O=c1nc2oc3ccc4ccccc4c3cc-2s1 | 32.4% (inactive)
7 | NC(CSC(c1ccccc1)(c1ccccc1)c1ccc(Cl)cc1)C(=O)O (stereo not given) | 19.3% (inactive)
8 | COc1cc(/C=C/c2cc(/C=C/c3ccc(O)c(OC)c3)n(-c3c(C)cccc3C)c(=O)n2)ccc1O | 8.19% (active)
9 | CN(C)CCN1C(=O)c2cccc3c(N)ccc(c23)C1=O | 23.2% (inactive)
10 | O=C1/C(=C/c2ccc3c(c2)OCO3)SC(=S)N1CCc1ccc(O)cc1 | 93% (inactive)
11 | COc1cc(-c2nc(C(=O)NCC(=O)NO)nn2-c2ccc(Cl)cc2)cc(OC)c1OC | 101% (inactive)
12 | COc1cccc(-c2nn(C(C)(C)C)cc2-c2ccnc(NCCCNS(=O)(=O)c3cccc4ccccc34)c2)c1 | 108% (inactive)
13 | O=C1Nc2ccc(Br)cc2C12Oc1ccccc1C1CC(c3ccc(F)cc3)=NN12 (stereo not given) | 79.9% (inactive)
14 | NC(=O)c1cc(Cl)ccc1NC(=O)/C=C/c1ccccc1 | 27.3% (inactive)
15 | Cc1cc(C)nc(SC2=C(Nc3cc(Cl)ccc3O)C(=O)N(Cc3ccccc3)C2=O)n1 | 92.1% [30 µM] (inactive)
16 | COc1ccc(/C=C(\C#N)C(=O)Nc2cccc(Nc3nc(SC)nc(-c4cccc([N+](=O)[O-])c4)c3C#N)c2)cc1OC | 95.3% (inactive)
17 | NC(=O)c1cc(Br)ccc1NC(=O)/C=C/c1ccccc1 | 30.9% (inactive)
18 | C=CC(COC(c1ccccc1)(c1ccccc1)c1ccccc1)N(CC)CC (stereo not given) | 16.7% (inactive)
19 | CC(C)n1c(/C=C/[C@@H](O)C[C@@H](O)CC(=O)O)c(-c2ccc(F)cc2)c2ccccc21 | 50.6% (inactive)
20 | CN(C)c1ccc(N=Nc2ccc(Br)cn2)c(O)c1 | 28.3% (inactive)

Row | SMILES | growth
21 | O=C1Nc2cc(-c3ccc(O)cc3)ccc2/C1=C/c1ccc[nH]1 | 7.26% (active)
22 | CC(=O)c1cc2c(N)c(C(=O)Nc3ccccc3)sc2nc1C | 60.3% (inactive)
23 | Cc1cc(N2CCN(c3ccnc4cc(Cl)ccc34)CC2)nc(NC2CCCCC2)n1 | 3.54% (active)
24 | CCCCn1c(-c2ccc(C(=O)O/N=C(\N)c3ccc4ccccc4c3)cc2)nc(-c2ccccc2)c1-c1ccccc1 | 52.1% (inactive)
25 | Cc1ccc(-c2onc3c(=O)[nH]nc(-c4ccccc4)c23)cc1 | 31.7% (inactive)
26 | COc1ccc(NC2=C(Sc3nc(C)cc(C)n3)C(=O)N(Cc3ccccc3)C2=O)cc1Cl | 73.8% [30 µM] (inactive)
27 | O=C(C(=O)c1ccc2c(c1)OCO2)c1ccc2c(c1)OCO2 | 110% (inactive)
28 | O=C1c2cc3c(cc2-c2c1c1ccc(F)cc1c(=O)n2CCCNCCO)OCO3 | -41.8% (active)
29 | O=C(/C=C/c1ccccc1)c1ccc(O)c(CN2CCN(c3cc4c(cc3F)c(=O)c(C(=O)O)cn4C3CC3)CC2)c1 | 16.9% (inactive)
30 | COc1ccc(/C=C/C(=O)c2ccc(O)c(CN3CCN(c4cc5c(cc4F)c(=O)c(C(=O)O)cn5C4CC4)CC3)c2)cc1 | 19.1% (inactive)
31 | CCN(CC)c1ccc(/C=N\NC(=O)/C=C/C=C/c2ccc3c(c2)OCO3)c(O)c1 | 21.3% (inactive)
32 | O=C(/C=C/c1cccc(Cl)c1)c1ccc(O)c(CN2CCN(c3cc4c(cc3F)c(=O)c(C(=O)O)cn4C3CC3)CC2)c1 | 17.5% (inactive)
33 | CCOc1cc2c(cc1OCC)C(c1cc(OC)c(O)cc1Cl)NCC2 (stereo not given) | 86.9% (inactive)
34 | NNCCc1ccc(NC(=O)CCCc2ccc(/C=C/C(=O)NO)cc2)cc1 | 80.1% (inactive)
35 | CC(=O)Oc1ccc(Cl)cc1CN(C(C)=O)C1CCCCC1 | 101% (inactive)
36 | O=C(COc1ccc(-c2nc3cc(Cl)c(Cl)cc3[nH]2)cc1)N=Nc1c(O)[nH]c2ccccc12 | 79.4% (inactive)
37 | Cc1ccc(C(SCC(N)C(=O)O)(c2ccccc2)c2ccc(C)cc2)cc1 (stereo not given) | 20.1% (inactive)
38 | O=C1NC(=Nc2ccc(O)cc2)S/C1=C\c1cccc(Cl)c1 | 30.1% (inactive)
39 | c1ccc(-c2cc3n4c(-c5ccccc5)nn(-c5ccccc5)c4cnc-3n2)cc1 | 86.2% (inactive)
40 | O=C(Cc1ccc(/C=C/C(=O)c2ncc[nH]2)cc1)Nc1ccccc1 | 12.9% (inactive)

— PubChem BioAssay (NCI)
